Pf apPOL block = Pf-apPOL DNA polymerase inhibition. Recombinant Pf-apPOL, molecular beacon fluorescence, 1.5 h. inhibition, % at 10 µM. actives 0.25% (n = 210,000)
mHTT-CaM PPI inh = inhibitors of human mutant huntingtin-calmodulin interaction. inhibition, % at 15 µM. actives 3.6% (n = 190,000). AlphaScreen His-mHTT/GST-CaM binding, luminescence. AID 1671202;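 note: 0% = both proteins with DMSO and 100% = one protein alone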
Target sequence (P42858 whole entry, looked up, stated change not applied): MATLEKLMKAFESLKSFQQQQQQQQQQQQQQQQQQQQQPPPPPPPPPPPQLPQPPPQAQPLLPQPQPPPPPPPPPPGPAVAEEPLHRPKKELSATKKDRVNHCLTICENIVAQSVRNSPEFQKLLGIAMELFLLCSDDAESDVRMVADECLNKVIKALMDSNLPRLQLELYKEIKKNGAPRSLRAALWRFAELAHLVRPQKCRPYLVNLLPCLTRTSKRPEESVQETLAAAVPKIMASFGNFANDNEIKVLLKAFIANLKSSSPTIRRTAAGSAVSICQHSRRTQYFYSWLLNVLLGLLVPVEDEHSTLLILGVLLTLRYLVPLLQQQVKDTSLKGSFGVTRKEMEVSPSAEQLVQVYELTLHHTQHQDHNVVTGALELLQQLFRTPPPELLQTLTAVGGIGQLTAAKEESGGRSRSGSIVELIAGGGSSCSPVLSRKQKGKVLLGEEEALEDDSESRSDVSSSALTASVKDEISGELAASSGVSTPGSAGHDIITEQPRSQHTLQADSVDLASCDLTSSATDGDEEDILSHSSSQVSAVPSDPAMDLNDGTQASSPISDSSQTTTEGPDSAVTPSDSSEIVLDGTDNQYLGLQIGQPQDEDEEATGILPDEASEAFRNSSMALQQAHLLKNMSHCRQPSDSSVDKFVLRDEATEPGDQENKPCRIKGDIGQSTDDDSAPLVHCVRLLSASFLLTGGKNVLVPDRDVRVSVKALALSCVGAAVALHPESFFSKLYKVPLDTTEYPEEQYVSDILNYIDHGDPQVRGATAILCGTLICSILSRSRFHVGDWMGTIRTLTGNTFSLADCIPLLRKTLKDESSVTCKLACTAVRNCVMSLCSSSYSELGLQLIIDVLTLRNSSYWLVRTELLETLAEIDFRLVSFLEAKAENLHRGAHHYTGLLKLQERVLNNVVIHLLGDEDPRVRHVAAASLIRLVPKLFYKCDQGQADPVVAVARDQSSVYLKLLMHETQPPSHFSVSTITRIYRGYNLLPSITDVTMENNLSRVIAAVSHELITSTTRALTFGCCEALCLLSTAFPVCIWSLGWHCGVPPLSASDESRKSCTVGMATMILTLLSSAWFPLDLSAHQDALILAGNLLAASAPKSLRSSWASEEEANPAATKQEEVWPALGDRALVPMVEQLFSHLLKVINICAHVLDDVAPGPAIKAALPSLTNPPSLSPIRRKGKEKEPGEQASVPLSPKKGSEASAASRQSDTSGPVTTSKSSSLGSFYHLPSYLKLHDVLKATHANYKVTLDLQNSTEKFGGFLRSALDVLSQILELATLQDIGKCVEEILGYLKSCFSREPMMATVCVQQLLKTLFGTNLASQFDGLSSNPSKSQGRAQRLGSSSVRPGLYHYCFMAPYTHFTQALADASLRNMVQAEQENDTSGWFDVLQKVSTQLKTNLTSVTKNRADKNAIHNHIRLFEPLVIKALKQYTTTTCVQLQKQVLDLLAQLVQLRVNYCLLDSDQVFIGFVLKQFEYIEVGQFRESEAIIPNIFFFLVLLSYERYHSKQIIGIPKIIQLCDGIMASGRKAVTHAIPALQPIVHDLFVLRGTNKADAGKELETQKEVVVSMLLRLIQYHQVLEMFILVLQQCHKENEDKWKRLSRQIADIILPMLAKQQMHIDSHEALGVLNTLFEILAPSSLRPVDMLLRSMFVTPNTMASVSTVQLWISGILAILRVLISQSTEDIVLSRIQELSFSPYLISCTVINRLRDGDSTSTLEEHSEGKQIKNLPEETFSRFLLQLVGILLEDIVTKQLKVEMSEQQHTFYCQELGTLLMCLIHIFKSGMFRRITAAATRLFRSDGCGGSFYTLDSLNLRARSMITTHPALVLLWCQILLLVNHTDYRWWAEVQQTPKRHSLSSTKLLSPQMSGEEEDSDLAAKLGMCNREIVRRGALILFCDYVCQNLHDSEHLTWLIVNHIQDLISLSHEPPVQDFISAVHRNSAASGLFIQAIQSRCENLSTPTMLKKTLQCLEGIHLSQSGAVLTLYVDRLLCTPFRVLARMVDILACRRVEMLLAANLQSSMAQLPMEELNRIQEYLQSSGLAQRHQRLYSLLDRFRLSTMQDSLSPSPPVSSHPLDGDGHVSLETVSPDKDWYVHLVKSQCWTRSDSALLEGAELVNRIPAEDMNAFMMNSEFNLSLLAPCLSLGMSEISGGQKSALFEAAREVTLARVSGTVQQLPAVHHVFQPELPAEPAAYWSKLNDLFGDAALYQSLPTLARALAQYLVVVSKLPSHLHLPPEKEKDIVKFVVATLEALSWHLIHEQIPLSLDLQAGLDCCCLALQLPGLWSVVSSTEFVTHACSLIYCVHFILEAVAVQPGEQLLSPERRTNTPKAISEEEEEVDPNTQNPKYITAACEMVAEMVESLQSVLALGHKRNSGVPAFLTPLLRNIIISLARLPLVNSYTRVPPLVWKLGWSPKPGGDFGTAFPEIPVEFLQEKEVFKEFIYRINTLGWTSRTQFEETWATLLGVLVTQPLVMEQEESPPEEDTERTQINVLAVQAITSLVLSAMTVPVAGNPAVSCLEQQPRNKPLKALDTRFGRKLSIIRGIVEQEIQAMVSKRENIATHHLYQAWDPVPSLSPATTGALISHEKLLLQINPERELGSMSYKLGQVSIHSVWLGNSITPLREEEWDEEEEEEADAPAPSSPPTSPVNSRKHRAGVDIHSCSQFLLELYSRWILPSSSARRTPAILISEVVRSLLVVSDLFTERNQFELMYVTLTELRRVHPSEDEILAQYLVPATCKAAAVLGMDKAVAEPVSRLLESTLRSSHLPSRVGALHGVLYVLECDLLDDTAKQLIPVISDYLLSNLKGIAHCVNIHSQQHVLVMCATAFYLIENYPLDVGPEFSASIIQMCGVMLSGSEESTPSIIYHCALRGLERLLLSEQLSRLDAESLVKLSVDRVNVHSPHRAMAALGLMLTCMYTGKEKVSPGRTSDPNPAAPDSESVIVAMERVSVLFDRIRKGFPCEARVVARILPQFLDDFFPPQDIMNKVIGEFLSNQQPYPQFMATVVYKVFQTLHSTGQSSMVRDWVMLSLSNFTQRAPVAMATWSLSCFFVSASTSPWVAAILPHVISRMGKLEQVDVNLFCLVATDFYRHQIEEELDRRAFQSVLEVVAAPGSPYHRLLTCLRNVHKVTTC
* marks the source's active call; other numbers are inactive results. Shown are actives, neighbours in structure and some others; about 3.5% of the full set was active somewhere. Cut-off read from the data, not from the text of the source: active = inhibition above about 50%; inactive = the rest.

Results for O=C(c1ccoc1)N1CCc2[nH]nc(-c3ccc(F)cc3)c2C1 ?
Pf apPOL block: -6.2; mHTT-CaM PPI inh: 9.9

Results for Cc1ccccc1NC(=O)N1CCc2c(c(COCc3ccccc3)nn2C)C1 ?
Pf apPOL block: -3.9; mHTT-CaM PPI inh: 9.3

How did COc1ccc(S(=O)(=O)c2cc(NC(=O)c3cccc([N+](=O)[O-])c3)c(C)c(C)c2O)cc1 do in these assays?
Pf apPOL block: 1.7; mHTT-CaM PPI inh: 8.0

Results for Cc1ccc(CNC(=O)c2ccc3c(c2)N(C)C(=O)C2CCCCN32)o1 (stereo not drawn) ?
Pf apPOL block: -3.4; mHTT-CaM PPI inh: 7.4

What do the screens show for `O=C(Nc1cc(-c2ccco2)nn1-c1cc(C(F)(F)F)cc(C(F)(F)F)c1)C1CCC1`?
Pf apPOL block: 90.8*

Results for O=C(Nc1nccs1)c1ccc(NC(=O)c2ccccc2[N+](=O)[O-])cc1 ?
Pf apPOL block: -2.6; mHTT-CaM PPI inh: 13.3

How did O=C(NCc1ccc(N2CCCC2)cc1)C1CCc2sc(C(=O)N3CCCC3)cc2C1 (stereo not drawn) do in these assays?
Pf apPOL block: 0.4; mHTT-CaM PPI inh: 6.8

Results for COc1ccc(Br)cc1CN(CCc1ccc2c(c1)OCO2)Cc1cccnc1 ?
Pf apPOL block: -9.9; mHTT-CaM PPI inh: 57.0*

How did CC1Oc2ccccc2C=C1C=CC(=O)O (stereo not drawn) do in these assays?
Pf apPOL block: -9.3; mHTT-CaM PPI inh: -1.8

What do the screens show for `C=C(C)COc1ccc(-c2[nH]ncc2Oc2ccccc2OCC)c(O)c1`?
Pf apPOL block: -1.6; mHTT-CaM PPI inh: 66.5*

Results for O=S(=O)(O)c1ccc(O)c2ncccc12 ?
Pf apPOL block: -5.1; mHTT-CaM PPI inh: 100.3*

What do the screens show for `COc1cc(C=O)cc(Cl)c1OCc1cccc(F)c1`?
Pf apPOL block: -13.9; mHTT-CaM PPI inh: -74.1

What do the screens show for `COc1ccc(-c2noc(C3CCN(CC(=O)Nc4ccccc4Cl)CC3)n2)cc1`?
Pf apPOL block: -1.6; mHTT-CaM PPI inh: -0.8

Results for O=C(Nc1ccc2c(c1)OCCO2)c1ccnc(N2CCNC(c3ccccc3)C2)c1 (stereo not drawn) ?
Pf apPOL block: 3.7; mHTT-CaM PPI inh: 16.2

Results for COc1cccc(C2C=C(c3ccc(Br)cc3)Nc3ncnn32)c1OC (stereo not drawn) ?
Pf apPOL block: 4.3; mHTT-CaM PPI inh: 66.0*

Results for Cc1ccc(NC(=O)N2CC3CCCN3c3ccccc32)cc1Cl (stereo not drawn) ?
Pf apPOL block: -5.1; mHTT-CaM PPI inh: 89.3*

What do the screens show for `CCn1ncc(Cl)c1C(=O)N1CCCC1c1ccccc1F` (stereo not drawn)?
Pf apPOL block: -4.3; mHTT-CaM PPI inh: -4.2

Results for CC1=CC(c2ccc(Cl)cc2)n2nc(NC(=O)c3ccccc3)nc2N1 (stereo not drawn) ?
Pf apPOL block: 1.8; mHTT-CaM PPI inh: 16.0

Results for CCC(C(=O)Nc1ncc(S(=O)(=O)c2ccc([N+](=O)[O-])cc2)s1)c1ccccc1 (stereo not drawn) ?
Pf apPOL block: -1.6; mHTT-CaM PPI inh: 61.0*

Results for Cc1ccc(C)c(NC(=O)CSc2cccc3cccnc23)c1 ?
Pf apPOL block: -1.5; mHTT-CaM PPI inh: 10.0

How did CC1CCCCC1NC(=O)Nc1cn(C)c2ccccc12 (stereo not drawn) do in these assays?
Pf apPOL block: -0.9; mHTT-CaM PPI inh: -10.3

Results for Cc1cccc(-c2cc(=O)c3cc(N)ccc3o2)c1 ?
Pf apPOL block: -4.9; mHTT-CaM PPI inh: -0.6

Results for Cc1occc1C(=O)Nc1ccc(I)cc1C(=O)O ?
Pf apPOL block: 10.5; mHTT-CaM PPI inh: 59.8*

How did Cc1ccccc1OCC(=O)O/N=C(\N)c1ccccn1 do in these assays?
Pf apPOL block: -6.5; mHTT-CaM PPI inh: inactive

What do the screens show for `CCN(CC)c1ccc(/C=C2\N=C(SC)SC2=O)cc1`?
Pf apPOL block: -5.0; mHTT-CaM PPI inh: 64.0*

Results for Fc1ccc(C2Nc3c(F)cccc3C3C=CCC32)cc1 (stereo not drawn) ?
Pf apPOL block: -6.5; mHTT-CaM PPI inh: 57.0*

What do the screens show for `COc1cccc(CN2CCc3c(cc(C(=O)Nc4ccc(F)cc4C)n3C)C2)c1`?
Pf apPOL block: -5.6; mHTT-CaM PPI inh: 64.8*

What do the screens show for `COc1ccc(CCNC(=O)c2cc3c(=O)n(C)c(=O)n(C)c3s2)cc1OC`?
Pf apPOL block: -7.4; mHTT-CaM PPI inh: -15.3

What do the screens show for `Cc1cccc(NC2=C(N(C)C)C(=O)c3ccccc3C2=O)c1`?
Pf apPOL block: -10.1; mHTT-CaM PPI inh: 18.6

Results for O=C1Nc2ccc(Br)cc2/C1=C/c1cccs1 ?
Pf apPOL block: 1.2; mHTT-CaM PPI inh: 58.0*

Results for COc1ccc(-c2[nH]nc3c2C(c2cc(Cl)c(O)c(OC)c2)C(C#N)=C(N)O3)cc1 (stereo not drawn) ?
Pf apPOL block: 2.8; mHTT-CaM PPI inh: 32.0

Results for COc1cc(C2C(C(=O)Nc3ccccn3)=C(C)NC3=C2C(=O)CC(C)(C)C3)cc(OC)c1OC (stereo not drawn) ?
Pf apPOL block: -7.3; mHTT-CaM PPI inh: 2.0

How did O=C(Cn1cnc([N+](=O)[O-])n1)Nc1cc(Oc2cccnc2)cc([N+](=O)[O-])c1 do in these assays?
Pf apPOL block: 2.4; mHTT-CaM PPI inh: 6.0

What do the screens show for `COc1cccc(C(=O)NCc2[nH]nc3ccccc23)c1`?
Pf apPOL block: -4.5; mHTT-CaM PPI inh: 51.9*

What do the screens show for `O=C(Nc1ccc(Br)cc1)O[C@H]1CCC12CCCCC2`?
Pf apPOL block: -5.4; mHTT-CaM PPI inh: -127.5

How did CC(C)C(=O)NC(c1cccs1)c1cc([N+](=O)[O-])c2cccnc2c1O (stereo not drawn) do in these assays?
Pf apPOL block: -4.7; mHTT-CaM PPI inh: 100.0*

Results for COC(=O)c1ccc2c(=O)n(-c3cccc(C)c3)c(N3CCSC3)nc2c1 ?
Pf apPOL block: -1.2; mHTT-CaM PPI inh: -3.7

How did COc1ccc2oc(=O)c(-c3csc(N(C(C)=O)c4cccc(C)c4)n3)cc2c1 do in these assays?
Pf apPOL block: -1.0; mHTT-CaM PPI inh: 0.0

What do the screens show for `CCN(CC)c1ncc2c(n1)CCC(C(=O)Nc1ccc(F)cc1)C2` (stereo not drawn)?
Pf apPOL block: -0.6; mHTT-CaM PPI inh: -13.6

How did O=C(/C=C/c1ccco1)Nc1ccc(NC(=O)c2ccco2)cc1 do in these assays?
Pf apPOL block: -5.5; mHTT-CaM PPI inh: 30.3

What do the screens show for `Nc1nc2n(n1)C(c1ccccc1)CC(c1ccccc1Cl)N2` (stereo not drawn)?
Pf apPOL block: -5.2; mHTT-CaM PPI inh: 8.2

What do the screens show for `N#CC1=C(S)NC(O)(c2ccccc2)C([n+]2ccc3ccccc3c2)C1c1ccc(F)cc1` (stereo not drawn)?
Pf apPOL block: -2.2; mHTT-CaM PPI inh: 75.0*

What do the screens show for `Cc1ccc(F)c(NC2OC(=O)c3ccccc32)c1` (stereo not drawn)?
Pf apPOL block: 6.6; mHTT-CaM PPI inh: -4.0

How did OC(CNCCc1ccccc1)c1ccccc1 (stereo not drawn) do in these assays?
Pf apPOL block: -6.2; mHTT-CaM PPI inh: -1.9

How did O=C(NCc1cccnc1)c1ccc(N2CCN(c3ccccn3)CC2)c([N+](=O)[O-])c1 do in these assays?
Pf apPOL block: -5.3; mHTT-CaM PPI inh: 30.0

What do the screens show for `Cc1c(C(=O)Nc2ccc(Cl)cn2)sc2ncn(Cc3cccc(F)c3)c(=O)c12`?
Pf apPOL block: -4.1; mHTT-CaM PPI inh: -5.0

What do the screens show for `O=C(O)CN=C1CCc2ccccc2N1`?
Pf apPOL block: -16.1; mHTT-CaM PPI inh: -1.1

How did O=C(Cc1ccc(Cl)cc1)Nc1ncc([N+](=O)[O-])s1 do in these assays?
Pf apPOL block: -6.1; mHTT-CaM PPI inh: 98.4*

What do the screens show for `CCc1ccc(C(=O)N2CCC(n3c(-c4ccco4)nc4cccnc43)C2)cc1` (stereo not drawn)?
Pf apPOL block: 0.2; mHTT-CaM PPI inh: 75.6*

High-throughput results (PubChem)
